ALR H2O2 inh – inhibitors of human ALR sulfhydryl oxidase, primary screen, biochemical, H2O2 detection, HRP-luminol luminescence, single point; FAD-linked sulfhydryl oxidase ALR (Homo sapiens), P55789; hit rate 3.8% among 290,000; AID 485317, 2010; inhibition, % (test concentration not listed); purified ALR, DTT oxidation;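 active means mean replicate inhibition above about 79%, with every replicate also reaching it, limit read from the data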
Target sequence (P55789 whole entry, looked up): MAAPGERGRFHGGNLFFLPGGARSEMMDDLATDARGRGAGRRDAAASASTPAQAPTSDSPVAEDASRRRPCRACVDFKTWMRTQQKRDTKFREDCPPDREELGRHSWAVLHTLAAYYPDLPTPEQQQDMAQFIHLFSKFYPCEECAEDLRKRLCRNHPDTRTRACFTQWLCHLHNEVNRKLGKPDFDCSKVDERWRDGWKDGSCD
PfM18AAP inh-1 – PfM18AAP inhibitors, malaria aminopeptidase, primary screen, biochemical, QFRET, recombinant enzyme; M18 aspartyl aminopeptidase (Plasmodium falciparum 3D7); hit rate 1.2% among 290,000; AID 1822, 2009; H-Glu-NHMec fluorogenic cleavage; inhibition, % at 7.35 µM;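 active means inhibition above the campaign mean inhibition over all tested compounds plus 3 SD, cut at about 28% in these data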;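 further: 0% = plate median of test compound wells and 100% = 2 mM ZnCl2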
SUMO Mot1 rescue – yeast Mot1-301 growth rescue at high temperature, primary screen, SUMOylation pathway inhibitor project, S. cerevisiae, ATP luminescence, 38.5C; S. cerevisiae Mot1-301 growth rescue; percent above DMSO median, 100 means doubled; growth rescue, % at 18.8 µM; hit rate 1% among 320,000; AID 2716, 2010;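 active means every valid replicate shows activation above 250% relative to neutral control wells; inactive means the rest, any valid replicate at or below 250%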;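 further: OY570 slx delta 5 strain wells were the positive control but not used for scaling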
HIF activator – HIF pathway transcriptional activators, primary screen, cell-based, U2OS HRE-luciferase, luminescence; activation, % at 7.5 µM (by protocol); AID 1910, 2009; U2OS HRE-luciferase reporter; normalized: DMSO 0%, desferrioxamine 100%; hit rate 0.32% among 300,000;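 active means mean activation of at least 10% of the iron chelator positive control signal, with at least half of replicates also reaching 10%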
PfM18AAP inh-2 – PfM18AAP inhibitors, malaria aminopeptidase, confirmation, biochemical, QFRET, recombinant enzyme, triplicate. shares compounds with PfM18AAP inh-1. H-Glu-NHMec fluorogenic cleavage. inhibition, % at 7.35 µM. hit rate 28% among 2,400;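 active means mean inhibition over replicate wells above the hit cutoff set for the earlier primary screen, cut at about 29% in these data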;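 further: 0% = median of test compound wells and 100% = 2 mM ZnCl2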
CTSL1 confirm – cathepsin L1 inhibitors, retest, confirmation, counter-screen for PFM18AAP inhibitor project, biochemical, QFRET, triplicate | shares compounds with PfM18AAP inh-1 | purified cathepsin L1, Z-Leu-Arg-MCA fluorescence | inhibition, % at 5.96 µM | 2,400 tested, under 10 active;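 active means average inhibition across replicates above the hit cutoff set in the earlier primary screen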;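 further: 0% = median of test compound wells and 100% = Z-Phe-Ala-diazomethylketone 1 µM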
Target sequence (P07711 whole entry, looked up): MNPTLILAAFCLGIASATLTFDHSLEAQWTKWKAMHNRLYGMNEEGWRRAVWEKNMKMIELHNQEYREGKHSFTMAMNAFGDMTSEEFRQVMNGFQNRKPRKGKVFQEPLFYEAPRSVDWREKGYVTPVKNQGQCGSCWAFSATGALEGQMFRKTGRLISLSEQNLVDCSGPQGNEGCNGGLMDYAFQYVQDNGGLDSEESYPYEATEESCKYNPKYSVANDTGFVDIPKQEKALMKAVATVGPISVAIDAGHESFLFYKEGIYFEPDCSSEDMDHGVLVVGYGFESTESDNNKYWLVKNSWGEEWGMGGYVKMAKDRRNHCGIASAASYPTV
* = called active by the depositor; ? = inconclusive; . = no result given. Only some compounds are listed: those with a hit (about 5.3% of all), similar ones and a draw of the others.

SMILES | ALR H2O2 inh | PfM18AAP inh-1 | SUMO Mot1 rescue | HIF activator | PfM18AAP inh-2 | CTSL1 confirm
CC(=O)c1c(C)[nH]c(C(=O)COC(=O)CN(C)S(=O)(=O)c2ccc(Cl)cc2)c1C | -0.4 | 0.4 | 5.2 | 0.1 | . | .
COC(=O)c1c(C(=O)OC)c(-c2cccc(F)c2)n2c1CS(=O)(=O)C2 | . | -7.7 | -24.1 | -0.1 | . | .
O=C(COc1ccc2c(c1)OCO2)Nc1nnc(Cc2ccccc2)s1 | -5.6 | 38.3* | -13.1 | 0.5 | -18.3 | -5.0
O=C(NCC1CCCO1)c1ccc2c(c1)N(Cc1ccccc1)C(=O)CS2=O (stereo not given) | -12.8 | 42.4* | 2.9 | -0.4 | -63.0 | -4.8
CCOC(=O)c1c(N)sc2c1C1CCN2CC1 | 98.5* | 50.3* | 0.9 | 0.0 | 10.3 | 2.9
Cc1n(Cc2ccccc2)c2ccccc2[n+]1Cc1ccccc1 | -7.1 | 5.6 | -4.4 | -0.4 | . | .
Cc1ccc(S(=O)(=O)N2CCN(S(=O)(=O)N3CCCCCC3)CC2)cc1 | -7.0 | -7.6 | -13.1 | -0.2 | . | .
C=CCNC(=S)NNc1nc2sc3c(c2c(=O)[nH]1)CC(C)(C)OC3 | 48.6 | 33.6* | -14.5 | -2.4 | 16.5 | 1.3
CCCCn1c(-c2sccc2C)n[nH]c1=S | -5.1 | 32.0* | -2.9 | 0.1 | 0.9 | 4.9
Cc1ccc(C(=S)N2CCN(Cc3ccccc3)CC2)cc1 | -5.7 | 52.0* | 16.9 | 0.1 | -5.5 | 6.0
O=C(NCC(=O)N1CCCC1)c1ccc(Br)cc1 | -2.9 | -1.4 | -1.3 | 0.0 | . | .
Cc1cccc(NC(=O)CSc2nnc(C3CC3)n2CC2CCCO2)c1C (stereo not given) | . | -8.1 | -11.3 | 0.0 | . | .
CCN(CC)C(=S)SCC(=O)Nc1nc(=O)c2ccccc2s1 | -13.4 | 32.1* | 191.9 | 0.6 | -53.2 | -9.4
Nc1nnc(CC(=O)N/N=C/c2cc([N+](=O)[O-])cc(Br)c2O)s1 | 44.2 | 37.0* | -18.6 | -0.2 | 1.1 | 2.8
Cc1ccc(NS(=O)(=O)c2cc([N+](=O)[O-])ccc2NNC(=S)Nc2cc(C)ccc2C)c(C)c1 | -2.3 | 39.2* | 70.3 | -0.3 | 38.6* | 0.2
CCNc1nc(NCC)nc(N/N=C/c2ccc(O)c(O)c2)n1 | 98.7* | 46.8* | 2.1 | -0.3 | 33.0* | -0.1
Cc1ccsc1C(=O)NNC(=O)Nc1ccc(Cl)c(Cl)c1 | -2.8 | 41.2* | 118.8 | 0.2 | 28.0 | 0.4
S=c1[nH]c(-c2ccccc2)cn1/N=C/c1ccccc1Br | 0.9 | 32.8* | 13.9 | 3.6 | 23.9 | 3.2
CN=c1scc(-c2ccccc2F)n1/N=C/c1ccc[nH]1 | ? | 2.8 | -15.0 | -3.7 | . | .
CCC(=O)N=c1sc2cc(F)cc(F)c2n1C | -0.7 | -14.8 | -7.5 | 2.0 | . | .
CCOCCCNCC(=O)Nc1cc(S(=O)(=O)N2CCOCC2)ccc1N1CCOCC1 | -4.8 | . | 3.7 | . | . | .
O=C1C2C3C=CC(CC3)C2C(=O)N1/N=C/c1ccc(O)c(O)c1 (stereo not given) | . | 53.7* | -9.7 | 0.9 | 44.6* | -0.9
Oc1ccc(N2CCN(Cc3c(-c4ccccc4)nc4ccccn34)CC2)cc1 | ? | 34.4* | 921.9 | 0.1 | -28.1 | -10.1
Cc1ccccc1-n1ncc2c1CC(C)(C)CC2NC(=O)c1snnc1C (stereo not given) | -5.4 | -13.3 | 3.5 | -0.4 | . | .
Cc1ccc(NC(=O)CN(C)C(=O)COc2ccc(C(=O)c3ccc(F)cc3)cc2)cc1 | -3.0 | 0.2 | 0.5 | -0.4 | . | .
SMILES | ALR H2O2 inh | PfM18AAP inh-1 | SUMO Mot1 rescue | HIF activator | PfM18AAP inh-2 | CTSL1 confirm
O=C(NNc1c(Cl)cncc1Cl)c1sccc1Cl | 0.1 | 16.0 | 15.6 | 0.1 | . | .
COCCCNC(=S)NNC(=S)Nc1ccc(F)cc1F | 10.3 | 32.4* | -15.3 | 0.7 | -18.6 | 3.1
CC(C)Nc1nnc(SCC(=O)N2CCN(C(=O)c3ccco3)CC2)s1 | . | . | -13.3 | . | . | .
COc1cccc(/C=C2\SC(=O)N(CCC(=O)N3CCC(C(=O)O)CC3)C2=O)c1 | -3.9 | 34.8* | 25.0 | -0.4 | -38.5 | 3.3
COC(=O)Oc1ccc(/C=C/C(=O)OC(C)C)cc1OC(=O)OC | 95.1* | 71.7* | 65.5 | 6.0 | 42.6* | -5.6
Cc1ccc(S(=O)(=O)N2CCC(C(=O)N/N=C/c3ccncc3)CC2)cc1 | -1.8 | 0.2 | -6.4 | -0.5 | . | .
CCN(CC)c1ccc(N=Cc2ccc(N(CC)CC)cc2O)cc1 | 18.4 | 42.5* | -3.8 | 0.4 | -22.0 | -1.9
N#Cc1c(-c2ccc(Cl)cc2)cc(-c2cccs2)nc1SCC(=O)O | . | 36.4* | 2.2 | -1.3 | -2.2 | -1.7
c1ccc(-n2nnnc2Sc2ncnc3sc4c(c23)CCCC4)cc1 | 38.5 | 7.4 | 18.4 | -0.3 | . | .
CC(C)c1ccc(NC2CCCN(C(=O)c3ccc4nccnc4c3)C2)cc1 (stereo not given) | 50.3 | 4.3 | . | -0.2 | . | .
O=C(COC(=O)c1ccc(Br)cc1)NC(=O)NCc1ccccc1 | -0.6 | . | 15.2 | . | . | .
N#Cc1c(SCC(=O)Nc2nncs2)sc2c(O)cc(=O)[nH]c12 | 2.1 | 53.0* | -10.9 | -0.3 | 28.6* | -4.1
CCCCCCCC(=O)NNC(=O)Cc1ccccc1 | -8.5 | -1.4 | 9.2 | -0.5 | . | .
NC(=S)NNC(=S)Nc1ccccc1 | 97.4* | 42.1* | 3.2 | -1.0 | 2.1 | -2.2
Nc1ccccc1C#Cc1ccccc1 | 5.1 | -3.3 | -13.3 | 3.4 | . | .
CCCC(=O)NC(c1cccs1)c1cc([N+](=O)[O-])c2cccnc2c1O (stereo not given) | -28.9 | -10.8 | 100.9 | -33.3 | . | .
CCN1CCN(C(=S)c2ccc(OCC(=O)NCc3ccccc3)cc2)CC1 | 5.2 | 38.6* | -12.8 | 0.0 | -7.4 | 3.2
CCN(CCCNC(=O)CNC(=O)Cn1cnc2ccccc2c1=O)c1cccc(C)c1 | . | 11.7 | 4.8 | -0.6 | . | .
O=S(=O)(c1ccc(S(=O)(=O)N2CCOCC2)cc1)N1CCCC1 | -10.3 | 1.0 | -3.6 | 0.0 | . | .
Cc1noc(C)c1S(=O)(=O)N(C)C[C@H]1Oc2c(NC(=O)Nc3ccc(C(F)(F)F)cc3)cccc2C(=O)N([C@H](C)CO)C[C@@H]1C | . | . | 20.9 | . | . | .
CC(=O)Nc1ccc(CC(=O)NCCC(c2ccccc2)c2ccccc2)cc1 | -4.9 | 2.1 | -16.1 | 1.3 | . | .
NC(=O)C1(N2CCCCC2)CCN(C(=S)Nc2ccc(S(N)(=O)=O)cc2)CC1 | -30.7 | 32.8* | -13.3 | -0.5 | 11.4 | 5.2

Compound activity deposited in PubChem BioAssay by several laboratories.
